Results on 5 compounds are retold here after PubChem BioAssay (NCATS).

Assay [1] in a line: NFAT Signaling Pathway (AID 444; active means well fitted curve in either direction with a large enough effect, not every such curve was filed as active;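 further: carbachol stimulus at about its EC50 of 1 µM final; on the % scale 0 is the no-effect control and ±100 the full control effect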). The following applies: Jurkat NFAT-bla M1, carbachol, beta-lactamase ratio, 5 h; at 17.2 µM (top of the series) unless noted. In short, it runs like this: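 Jurkat cells with NFAT-driven β-lactamase reporter and co-expressed M1 receptor, stimulated with carbachol (final 1 uM, ~EC50), compound titration, 5 h at 37 °C. CCF4 loaded 1 h at RT; 460/530 nm ratio gave %activity and AC50.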

For assay [2], the target named is Glucocorticoid receptor (Homo sapiens) (UniProt P04150). In words: GR-GFP Redistribution (AID 450;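 active means compounds whose dose series gives a full or clear partial fitted curve of increased nuclear translocation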; further: potency means the concentration at half of the fitted maximal effect).
Assay [3] is described as follows: Stat Signaling Pathway (AID 446; active means well fitted curve in either direction with a large enough effect, not every such curve was filed as active;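 further: ME-180 cervical cancer cells given 40 pM IL-6 alongside compound; SIE-controlled beta-lactamase reporter measured as 460/530 nm FRET emission ratio; on the % scale 0 is the no-effect control and ±100 the full control effect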). The following applies: ME-180 SIE beta-lactamase reporter, IL-6 stimulated, 5 h; at 17.2 µM (top of the series) unless noted. The method in brief:
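IL-6/STAT signaling read in ME-180 cells via an SIE beta-lactamase reporter. Stimulus was 40 pM IL-6 (its AC50) for 5 hrs, so both activation and inhibition register.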

Assay [4] addresses Mitogen-activated protein kinase 10 (Mus musculus) (UniProt Q61831). In words: JNK3 AlphaScreen Assay (AID 530; active means well fitted curve in either direction with a large enough effect, not every such curve was filed as active;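 further: kinase came from lysate of stimulated human HepG2 cells; signal reports phosphorylation of biotinylated GST-cJun 1-79 at Ser73 with 10 µM ATP; on the % scale 0 is the no-effect control and ±100 the full control effect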). The method in brief:
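qHTS format: compounds tested as titrations against IL-1beta/TNF-alpha-activated HepG2 lysate JNK3 with biotin-GST-cJun substrate and 10 uM ATP at room temperature. Loss of anti-phospho-cJun AlphaScreen signal indicates inhibition.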
On the technique in general: Alpha assays give light when donor and acceptor beads are brought close together.

For assay [5], the target named is 3',5'-cyclic-AMP phosphodiesterase 4B (Homo sapiens) (UniProt Q07343). Kind of assay: qHTS Assay for Inhibitors of PDE-IV (AID 607; active means well fitted activation curve with a large enough effect in the main read-out, with a control signal flat, not every such curve was filed as active; further: % of control where 0% means no effect). The method in brief: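 Live HEK293 cells with a modified cyclic nucleotide-gated (CNG) channel report intracellular cAMP via membrane-potential dye fluorescence (ex 535/em 590 nm). Endogenous PDE-IV was targeted. Compounds were tested at up to 22.9 uM final; RO 20-1724 100 uM served as control.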
On the technique in general: qHTS replaces the single test concentration by a dilution series.

Assay [6] addresses ATP-dependent 6-phosphofructokinase (Trypanosoma brucei brucei) (UniProt O15648). In words: qHTS Assay to Find Inhibitors of T. brucei phosphofructokinase: hit validation (AID 492961).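 Further: luminescence reports ADP formed as PFK phosphorylates fructose-6-phosphate with ATP; on the % scale 0 is the no-effect control and ±100 the full control effect.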 In short, it runs like this: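 Inhibition of parasite PFK is measured as reduced ADP formation, quantified via luciferase after ATP depletion. Assay used 0.1 mM ATP, 0.5 mM F6P, 1.25 nM enzyme, 45 min incubation.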

In assay [7] the target is Luciferin 4-monooxygenase (Photinus pyralis) (UniProt P08659). In words: Biochemical firefly luciferase enzyme assay for NPC (AID 624030).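 Further: purified P. pyralis luciferase at 10 nM with luciferin and ATP substrate; 0% = DMSO and -100% = full luciferase inhibition by PTC124 control; nearly all actives have a fitted effect of over 70% in size.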 The method in brief: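 Purified P. pyralis luciferase at 10 nM in 50 mM Tris Acetate (final), luminescence read within 5 minutes of enzyme addition to compounds. Activity normalised to PTC124 versus DMSO; concentration-response curves classed by r2, magnitude and activity.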

Assay [8] can be described thus: S16 Schwann cell viability assay (CellTiter-Glo assay) (AID 624031).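 Further: plate controls were DMSO-treated cells for no effect and cell-free wells for full effect; nearly all actives have a fitted effect of over 70% in size.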 In short, it runs like this: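 This viability control uses native rat S16 Schwann cells grown in DMEM plus 10% FBS. After a 24 h compound treatment at 37 °C, CellTiter-Glo luminescence reports ATP content, scaled against DMSO-treated and cell-free wells.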
(In general: ATP-based viability assays read luminescence as a measure of living cells.)

A short description of assay [9]: S16 Schwann cell PMP22 intronic element firefly luciferase assay (AID 624032).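 Further: plate controls were DMSO for no effect and PTC124 positive control mean for full effect; nearly all actives have a fitted effect of over 30% in size.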 In short, it runs like this: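 Rat S16 Schwann cells stably carrying firefly luciferase driven by a PMP22 intronic element, in 10% FBS, treated 24 h at 37 C. ONE-Glo luminescence normalized to PTC124 control and DMSO (0%); curves classed by r2, magnitude and activity.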
A short description of assay [10]: S16 Schwann cell PMP22 intronic element beta-lactamase assay (AID 624044; calls by dose curve; further: potency means the concentration at half of the fitted maximal effect; nearly all actives have a fitted effect of over 15% in size). Conditions: S16 rat Schwann cells, PMP22 element beta-lactamase FRET, 24 h; ratio activity, negative = inhibition: at 38.3 µM (top of the series). The method in brief:
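Rat S16 Schwann cells with beta-Lac driven by a PMP22 intronic element, compound-treated 24 h at 37 °C. LiveBLAzer FRET B/G read: 460 nm normalized to potassium clavulanate vs DMSO; 535 nm FRET as viability; concentration-effect curves classified.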

The next assay has as its system 7G8. In words: qHTS profiling for inhibitors of Plasmodium falciparum proliferation (AID 504749). Further: nearly all actives have a fitted effect of over 60% in size. Further: potency means the concentration at half of the fitted maximal effect.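 On activity, negative = inhibition: 0% = DMSO vehicle and full inhibition = artemisinin control.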 The following applies: P. falciparum in erythrocytes, SYBR Green DNA, 72 h; series mostly up to 28.7 µM. The method in brief: (§1)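 Readout was DNA-dye fluorescence from lysed cultures, ex 485/em 535 nm. Parasitized red cells had grown 72 h with compound; data scaled between 0.29 uM artemisinin and DMSO wells and corrected using vehicle-only plates.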

A further assay relates to CP192. Described as above. Conditions: P. falciparum in erythrocytes, SYBR Green DNA, 72 h; series mostly up to 28.7 µM. In short, it runs like this: as §1
Another assay relates to CP201. Described as above. The following applies: P. falciparum in erythrocytes, SYBR Green DNA, 72 h; series mostly up to 28.7 µM. In short, it runs like this: as §1
A further assay concerns CP203. The assay is described as above. The following applies: P. falciparum in erythrocytes, SYBR Green DNA, 72 h; series mostly up to 28.7 µM. In short, it runs like this:
as §1

The test system of another assay is CP262. The description is as above. The following applies: P. falciparum in erythrocytes, SYBR Green DNA, 72 h; series mostly up to 28.7 µM. The method in brief: as §1
The test system of another assay is CP266. The description is as above. Conditions: P. falciparum in erythrocytes, SYBR Green DNA, 72 h; series mostly up to 28.7 µM. The method in brief: as §1
A further assay relates to CP315. The assay is described as above. Conditions: P. falciparum in erythrocytes, SYBR Green DNA, 72 h; series mostly up to 28.7 µM. The method in brief: as §1
For a further assay, the system named is DIV14. Described as above. Conditions: P. falciparum in erythrocytes, SYBR Green DNA, 72 h; series mostly up to 28.7 µM. In short, it runs like this: as §1
Another assay concerns FAB9. The assay is described as above. Conditions: P. falciparum in erythrocytes, SYBR Green DNA, 72 h; series mostly up to 28.7 µM. In short, it runs like this:
as §1

The test system of another assay is HB3. The description is as above. The following applies: P. falciparum in erythrocytes, SYBR Green DNA, 72 h; series mostly up to 28.7 µM. In short, it runs like this: as §1
The next assay concerns PC15. The description is as above. Conditions: P. falciparum in erythrocytes, SYBR Green DNA, 72 h; series mostly up to 28.7 µM. In short, it runs like this: as §1
A further assay relates to PC26. The assay is described as above. Conditions: P. falciparum in erythrocytes, SYBR Green DNA, 72 h; series mostly up to 28.7 µM. In short, it runs like this:
as §1

A further assay has as its system PC49. The assay is described as above. Conditions: P. falciparum in erythrocytes, SYBR Green DNA, 72 h; series mostly up to 28.7 µM. The method in brief: as §1
A further assay concerns W2. The assay is described as above. The following applies: P. falciparum in erythrocytes, SYBR Green DNA, 72 h; series mostly up to 28.7 µM. The method in brief: as §1
Assay [11] has as its target Glucocorticoid receptor (Homo sapiens) (UniProt P04150). Kind of assay: GR-EFC Redistribution (AID 451; calls by dose curve; further: potency means the concentration at half of the fitted maximal effect). Conditions: CHO-K1 GR-EFC translocation, beta-gal luminescence, 2 h. In short, it runs like this: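 CHO-K1 cells expressing nuclear EA and GR-ED fragments of b-gal; compounds titrated up to 46 uM final, 2 h at 37 C. GR nuclear translocation read as complemented b-gal luminescence after 1 h RT detection.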

In assay [12] the target is Guanine nucleotide-binding protein G(i) subunit alpha-1 (Homo sapiens) (UniProt P63096). Kind of assay: qHTS Assay for Inhibitors of RGS12 GoLoco Motif Activity (Green Fluorophore) (AID 879).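 Further: 0% = labeled peptide with Gαi1 and full inhibition = labeled peptide alone without protein; negative values mean loss of peptide binding seen as reduced polarization.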 In short, it runs like this:
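Fluorescence polarization assay: 50 nM Gαi1 with 10 nM FITC-labeled RGS12 GoLoco peptide in 10 mM Tris pH 7.5, 150 mM NaCl, 0.1 mM GDP, 0.05% NP40, 10 min at room temperature with compound.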

Assay [13] can be described thus: qHTS Assay for Identification of Small Molecule Antagonists for NFkB Signaling Pathway (AID 895; active means well fitted inhibition curve with a large enough effect in the signal ratio, with a control signal flat, not every such curve was filed as active; the % refers to the signal ratio; further: potency means the concentration at half of the fitted maximal effect). In short, it runs like this: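 ME-180 NFkB-bla cells (beta-lactamase under NFkB response element), plated overnight, treated with compound then 10 pM TNF alpha (about EC50) for 5 hrs at 37 C. LiveBLAzer FRET read at 460/530 nm emission, 405 nm excitation.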
Assay [14] is described as follows: qHTS Assay for Identification of Small Molecule Agonists for Thrombopoietin (TPO) Signaling Pathway (AID 917). Further: on the % scale 0 is the no-effect control and ±100 the full control effect. In short, it runs like this: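 Murine Ba/F3 cells expressing human TPO receptor and GPIIb-promoter luciferase, IL-3-starved overnight, given compound plus TPO at 26 pM (EC50). After 24 h at 37 C, 5% CO2, luminescence read.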
Assay [15] deals with Muscarinic acetylcholine receptor M1 (Rattus norvegicus) (UniProt P08482). Kind of assay: qHTS Assay for Antagonists of Acetylcholine Muscarinic M1 Receptor: Measurement of IP-One Response (AID 944). Further: nearly all actives have a fitted effect of over 75% in size. In short, it runs like this: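 CHO cells expressing rat M1 receptor, recovered overnight, were pre-incubated 10 min with compound, then stimulated 30 min with carbachol at EC80 (200 nM) in LiCl-containing buffer, pH 7.4. IP1 accumulation was read by HTRF (620/665 nm).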

For assay [16], the target named is Pyruvate kinase (Leishmania mexicana) (UniProt Q27686). In words: qHTS Validation Assay for Inhibitors of Leishmania Mexicana Pyruvate Kinase (AID 945).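 Further: 0% = DMSO only neutral control wells.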 In short, it runs like this: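 Read-out: luminescence from PKLight stop/detection reagent, data normalized to DMSO. Reaction: 0.2 nM E451W LmPYK, 0.5 mM PEP, 0.1 mM ADP, pH 7.2, 1 h room temperature.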
Assay [17] has as its target Pyruvate kinase PKM (Homo sapiens) (UniProt P14618). In words: qHTS Assay for Activators of Human Muscle Pyruvate Kinase (AID 954; active means well fitted curve in the direction sought with a large enough effect, not every such curve was filed as active;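 further: 0% = uninhibited enzyme and -100% = no enzyme or full thiadiazolimine inhibition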). The method in brief:
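Enzyme was run at intermediate activity so both inhibitors and activators could be detected. ATP formed from ADP and PEP by 0.1 nM human PKM2 during a 1 h room-temperature incubation was quantified by coupled luciferase luminescence.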

For assay [18], the target named is Alpha-galactosidase A (Homo sapiens) (UniProt P06280). In words: Counterscreen for Glucocerebrosidase Inhibitors: qHTS Assay for Human alpha-Galactosidase at pH 4.5 (AID 992). Further: 0% is about no effect. The method in brief:
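Read-out is 4-methylumbelliferone fluorescence (365 nm excitation, 440 nm emission) after a pH 10 NaOH/glycine stop. Reactions held 2 nM enzyme and 80 uM substrate at pH 4.5 for 20 min at room temperature.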

For assay [19], the target named is alpha-glucosidase (Oryza sativa, rice) (UniProt Q653V4). Kind of assay: Counterscreen for Glucocerebrosidase Inhibitors: qHTS Assay for Rice alpha-Glucosidase at pH 5.0 (AID 997).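 Further: 0% = full activity with enzyme and -100% = basal without enzyme.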 In short, it runs like this:
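Rice alpha-glucosidase (4 nM final) with 400 uM 4-methylumbelliferyl-alpha-D-glucopyranoside in citrate buffer pH 5.0, 20 min at room temperature, stopped at pH 10; fluorescence 365/440 nm, compounds 0.7 nM–77 uM, AC50 from Hill fits.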

The structures appear in SMILES notation. Values without a mark were called inactive. Inconclusive results are not listed. Calls of active or inactive are those of the source. Unless noted, the call rests on the fitted dose curve; in most records, active means well fitted curve in the direction sought with a large enough effect; inconclusive means small, poorly fitted or top-dose-only effect, or another doubt; inactive means no such curve, though single readings can be large; an effect the other way counts as inactive or inconclusive.

Sequence of Glucocorticoid receptor (Homo sapiens) (P04150 whole entry, looked up, the tested form may be a part): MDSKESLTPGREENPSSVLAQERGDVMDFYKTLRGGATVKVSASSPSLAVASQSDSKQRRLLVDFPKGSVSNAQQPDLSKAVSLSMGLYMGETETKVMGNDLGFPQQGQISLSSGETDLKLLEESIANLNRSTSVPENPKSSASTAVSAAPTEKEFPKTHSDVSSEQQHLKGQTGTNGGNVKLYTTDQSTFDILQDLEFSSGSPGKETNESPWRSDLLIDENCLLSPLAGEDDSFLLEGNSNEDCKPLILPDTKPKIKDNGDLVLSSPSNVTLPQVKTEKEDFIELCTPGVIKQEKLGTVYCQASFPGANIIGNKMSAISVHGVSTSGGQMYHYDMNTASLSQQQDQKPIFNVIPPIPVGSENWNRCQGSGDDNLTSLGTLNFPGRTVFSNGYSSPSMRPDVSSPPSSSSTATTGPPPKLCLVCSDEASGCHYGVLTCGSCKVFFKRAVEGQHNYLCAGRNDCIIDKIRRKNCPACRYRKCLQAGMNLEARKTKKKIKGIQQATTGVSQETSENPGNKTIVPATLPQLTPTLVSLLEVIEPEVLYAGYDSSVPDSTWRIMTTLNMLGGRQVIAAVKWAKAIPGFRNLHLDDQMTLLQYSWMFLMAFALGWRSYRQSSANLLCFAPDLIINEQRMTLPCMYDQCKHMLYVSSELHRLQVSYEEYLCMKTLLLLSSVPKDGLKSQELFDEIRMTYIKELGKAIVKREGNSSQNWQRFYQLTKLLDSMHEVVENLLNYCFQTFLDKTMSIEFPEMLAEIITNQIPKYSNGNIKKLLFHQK
Sequence of 3',5'-cyclic-AMP phosphodiesterase 4B (Homo sapiens) (Q07343 whole entry, looked up): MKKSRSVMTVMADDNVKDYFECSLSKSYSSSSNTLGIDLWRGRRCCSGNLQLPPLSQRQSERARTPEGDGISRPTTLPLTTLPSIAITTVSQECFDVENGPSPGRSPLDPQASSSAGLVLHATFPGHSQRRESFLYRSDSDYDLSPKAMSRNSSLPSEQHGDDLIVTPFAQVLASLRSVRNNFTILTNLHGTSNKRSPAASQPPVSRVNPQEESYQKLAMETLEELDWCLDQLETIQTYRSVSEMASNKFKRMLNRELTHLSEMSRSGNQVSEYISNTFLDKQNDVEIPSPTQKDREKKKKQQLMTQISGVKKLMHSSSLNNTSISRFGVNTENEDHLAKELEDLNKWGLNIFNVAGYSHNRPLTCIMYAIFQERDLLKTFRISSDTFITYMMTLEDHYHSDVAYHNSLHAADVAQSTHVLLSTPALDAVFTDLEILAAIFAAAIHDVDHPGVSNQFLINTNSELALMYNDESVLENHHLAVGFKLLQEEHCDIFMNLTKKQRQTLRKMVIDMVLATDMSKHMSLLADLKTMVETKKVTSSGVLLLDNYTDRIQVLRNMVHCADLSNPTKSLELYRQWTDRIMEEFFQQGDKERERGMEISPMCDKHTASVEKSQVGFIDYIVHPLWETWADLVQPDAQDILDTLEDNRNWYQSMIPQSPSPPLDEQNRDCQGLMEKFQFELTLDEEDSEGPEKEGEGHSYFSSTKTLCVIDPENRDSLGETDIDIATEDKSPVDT
Sequence of Pyruvate kinase (Leishmania mexicana) (Q27686 2-499 E452W): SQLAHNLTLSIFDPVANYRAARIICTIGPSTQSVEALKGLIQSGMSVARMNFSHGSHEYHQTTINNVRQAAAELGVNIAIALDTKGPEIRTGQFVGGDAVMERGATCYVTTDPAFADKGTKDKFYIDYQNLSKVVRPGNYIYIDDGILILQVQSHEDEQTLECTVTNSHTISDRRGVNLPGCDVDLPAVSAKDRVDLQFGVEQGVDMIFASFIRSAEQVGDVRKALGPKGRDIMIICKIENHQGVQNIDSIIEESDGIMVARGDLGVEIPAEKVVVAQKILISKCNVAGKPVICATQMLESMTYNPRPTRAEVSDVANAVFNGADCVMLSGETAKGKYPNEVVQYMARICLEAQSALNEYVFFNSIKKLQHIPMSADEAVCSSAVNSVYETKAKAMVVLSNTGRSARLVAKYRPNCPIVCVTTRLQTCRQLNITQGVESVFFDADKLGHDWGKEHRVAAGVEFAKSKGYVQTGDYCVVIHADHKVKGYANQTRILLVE
Sequence of Muscarinic acetylcholine receptor M1 (Rattus norvegicus) (P08482 whole entry, looked up): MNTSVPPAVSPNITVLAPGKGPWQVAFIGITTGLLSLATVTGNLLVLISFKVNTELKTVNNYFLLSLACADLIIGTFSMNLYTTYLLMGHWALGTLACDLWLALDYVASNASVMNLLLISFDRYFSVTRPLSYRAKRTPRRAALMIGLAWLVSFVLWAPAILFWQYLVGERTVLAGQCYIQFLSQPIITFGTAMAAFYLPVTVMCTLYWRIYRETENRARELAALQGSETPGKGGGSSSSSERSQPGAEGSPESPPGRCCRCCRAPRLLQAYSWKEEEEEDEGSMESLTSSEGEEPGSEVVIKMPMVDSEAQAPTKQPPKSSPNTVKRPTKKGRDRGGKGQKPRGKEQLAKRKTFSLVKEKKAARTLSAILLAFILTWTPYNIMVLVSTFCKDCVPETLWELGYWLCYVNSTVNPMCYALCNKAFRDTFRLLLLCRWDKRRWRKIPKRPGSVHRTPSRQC
Sequence of ATP-dependent 6-phosphofructokinase (Trypanosoma brucei brucei) (O15648 whole entry, looked up): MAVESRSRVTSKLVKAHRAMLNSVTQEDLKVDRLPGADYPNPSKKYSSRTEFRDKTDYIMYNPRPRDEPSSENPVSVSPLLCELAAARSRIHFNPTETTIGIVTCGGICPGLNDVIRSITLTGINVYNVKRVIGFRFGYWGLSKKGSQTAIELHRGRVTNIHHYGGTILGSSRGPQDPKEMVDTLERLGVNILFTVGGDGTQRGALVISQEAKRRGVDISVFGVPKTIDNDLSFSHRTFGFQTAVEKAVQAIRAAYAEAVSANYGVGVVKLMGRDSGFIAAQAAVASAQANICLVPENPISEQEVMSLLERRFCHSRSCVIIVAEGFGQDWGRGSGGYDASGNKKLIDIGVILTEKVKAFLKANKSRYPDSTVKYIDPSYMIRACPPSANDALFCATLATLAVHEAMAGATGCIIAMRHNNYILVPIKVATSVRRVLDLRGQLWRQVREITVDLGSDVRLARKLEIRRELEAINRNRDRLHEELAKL
Sequence of Luciferin 4-monooxygenase (Photinus pyralis) (P08659 whole entry, looked up): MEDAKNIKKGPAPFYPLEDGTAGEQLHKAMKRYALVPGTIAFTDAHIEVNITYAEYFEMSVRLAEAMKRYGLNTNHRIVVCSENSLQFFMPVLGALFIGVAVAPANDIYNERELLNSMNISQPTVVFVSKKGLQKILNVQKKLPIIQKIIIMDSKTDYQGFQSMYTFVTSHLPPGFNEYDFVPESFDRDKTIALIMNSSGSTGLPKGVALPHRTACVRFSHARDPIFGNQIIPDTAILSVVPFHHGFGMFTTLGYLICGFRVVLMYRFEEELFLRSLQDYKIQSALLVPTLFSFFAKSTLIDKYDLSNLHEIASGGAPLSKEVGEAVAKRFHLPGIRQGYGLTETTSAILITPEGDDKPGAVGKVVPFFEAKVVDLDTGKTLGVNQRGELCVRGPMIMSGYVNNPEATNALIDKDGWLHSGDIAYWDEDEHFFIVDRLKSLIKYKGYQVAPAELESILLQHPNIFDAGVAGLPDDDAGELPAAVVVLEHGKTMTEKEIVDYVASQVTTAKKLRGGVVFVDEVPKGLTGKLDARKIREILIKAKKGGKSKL
Sequence of Guanine nucleotide-binding protein G(i) subunit alpha-1 (Homo sapiens) (P63096 whole entry, looked up): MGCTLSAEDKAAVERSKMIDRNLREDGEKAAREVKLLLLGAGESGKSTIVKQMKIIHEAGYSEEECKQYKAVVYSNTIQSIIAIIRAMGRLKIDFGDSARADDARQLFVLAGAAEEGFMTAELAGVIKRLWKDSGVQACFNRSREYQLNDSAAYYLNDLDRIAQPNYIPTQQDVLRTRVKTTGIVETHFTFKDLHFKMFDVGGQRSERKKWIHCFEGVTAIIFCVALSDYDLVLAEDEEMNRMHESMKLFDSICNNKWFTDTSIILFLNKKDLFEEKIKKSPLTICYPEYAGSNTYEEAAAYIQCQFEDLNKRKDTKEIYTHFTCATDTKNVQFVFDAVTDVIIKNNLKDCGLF
Sequence of Pyruvate kinase PKM (Homo sapiens) (P14618 whole entry, looked up): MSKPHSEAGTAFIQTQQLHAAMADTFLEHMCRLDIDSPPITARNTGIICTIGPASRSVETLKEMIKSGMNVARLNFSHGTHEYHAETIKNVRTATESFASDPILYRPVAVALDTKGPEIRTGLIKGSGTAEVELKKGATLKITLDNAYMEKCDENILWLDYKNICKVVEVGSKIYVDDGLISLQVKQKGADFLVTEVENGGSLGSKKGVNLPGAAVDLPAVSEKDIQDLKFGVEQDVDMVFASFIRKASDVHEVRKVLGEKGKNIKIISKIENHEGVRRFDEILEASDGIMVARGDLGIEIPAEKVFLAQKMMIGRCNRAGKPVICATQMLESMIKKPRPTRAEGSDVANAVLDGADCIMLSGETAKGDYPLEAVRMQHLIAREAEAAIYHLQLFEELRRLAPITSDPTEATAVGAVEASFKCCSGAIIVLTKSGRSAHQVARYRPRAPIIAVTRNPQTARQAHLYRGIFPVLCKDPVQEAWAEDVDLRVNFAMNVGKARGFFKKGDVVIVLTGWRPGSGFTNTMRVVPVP
Sequence of Alpha-galactosidase A (Homo sapiens) (P06280 whole entry, looked up): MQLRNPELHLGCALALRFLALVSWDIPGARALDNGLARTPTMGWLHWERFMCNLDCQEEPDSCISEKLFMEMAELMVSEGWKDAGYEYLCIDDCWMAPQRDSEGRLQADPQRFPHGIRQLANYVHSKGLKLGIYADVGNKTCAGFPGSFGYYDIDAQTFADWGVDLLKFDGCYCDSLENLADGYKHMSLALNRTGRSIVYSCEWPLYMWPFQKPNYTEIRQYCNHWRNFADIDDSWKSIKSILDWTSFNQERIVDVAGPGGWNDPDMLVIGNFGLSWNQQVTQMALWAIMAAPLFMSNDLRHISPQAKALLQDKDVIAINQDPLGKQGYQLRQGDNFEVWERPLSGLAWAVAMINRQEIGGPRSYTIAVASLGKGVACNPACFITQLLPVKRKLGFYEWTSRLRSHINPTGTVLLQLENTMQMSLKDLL

On to `Cc1c(NC(=O)c2coc(=O)c(Br)c2)c(=O)n(-c2ccccc2)n1C`, for which the activity change, negative = inhibition in [1] was -128% (active). In assay [2], the Potency was above 20.6 µM.

`CCCCNc1c(CN)cnc2cc(Cl)ccc12`: in [3], the activity, negative = inhibition is -10.8% [at 7.69 µM].

On to `COc1cc([C@H]2c3cc4c(cc3[C@@H](O[C@H]3O[C@H]5CO[C@@H](C)O[C@H]5[C@@H](O)[C@@H]3O)[C@@H]3COC(=O)[C@H]23)OCO4)cc(OC)c1O`, for which, in [1], the activity change, negative = inhibition is -0.949%. Besides, the activity, negative = inhibition in [3] was -20.6%. For the same compound, the Potency entry in assay [4], in assay [5], in assay [6], in [7], in [8] and in [9] was “inactive” throughout. For the same compound, the Potency result in the assay with CP192, in the assay with CP201, in the assay on CP203, in the assay on CP262, with CP266 and with CP315 was “inactive” each time. For the same compound, the Potency result in the assay with DIV14, in the assay with FAB9, in the assay on HB3, with PC15, in the assay with PC26 and in the assay on PC49 was “inactive” throughout. For the same compound, the values for the Potency (in [10]; with 7G8; with W2) were 4.46 µM (active), 15.8 µM (active) and 13.5 µM (active), respectively.

As to `COc1ccccc1-c1nn2c(-c3ccc(C(C)(C)C)cc3)nnc2s1`, the activity change, negative = inhibition in [1] was -12.3%. Moreover, in assay [2], the Potency is above 20.6 µM.

For `Nc1ncnc2c1ncn2[C@@H]1O[C@@H](CO)[C@H](O)[C@@H]1O`, in assay [1], the activity change, negative = inhibition was 4.32% [at 38 µM]. Further, the figures for the Potency in assay [2], in [11] and in assay [13] were above 46 µM, above 46 µM and 4.47 µM (active), respectively. For the same compound, the Potency entry in assay [4], in assay [5], in [14], in assay [15] and in assay [16] was “inactive” in each case. For the same compound, the compound was classed as inactive in [12], in assay [17], in assay [18] and in [19].
